# Assay outcomes from PubChem BioAssay.
# Hits are enriched below; roughly 7.3% of the tested compounds scored in any of these assays.
# HCV inhibitor – inhibitors of hepatitis C virus infection. actives 3.4% (n = 340,000). Potency, µM (series often up to 41.8 µM), usual class: inhibitors. Huh7.5.1 HCVcc-Cre infection, luciferase reporter, 44 h. AID 651820; active = well fitted inhibition curve with a large enough effect; inconclusive = small, poorly fitted or top-dose-only effect, or another doubt; inactive = no such curve, though single readings can be large or run the other way
#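 Whole-lifecycle infectious HCVcc-Cre system; cells 1,000/well, compound then virus (~0.5 moi) added 4 h after plating, 44 h culture. Luciferase read 15 sec following 15 min substrate incubation, room temp.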
# HCMV inh – human cytomegalovirus inhibition; activity change, negative = inhibition, % at 57.5 µM; HFF cells, HCMV-luciferase reporter, 72 h; hits give low values; actives 4.5% (n = 410,000); in the data active = activity change below about -60%; inconclusive = no clear call, values can overlap the other calls; inactive = above about -39%
#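 Human foreskin fibroblasts infected with luciferase-reporter HCMV at MOI 1 PFU/cell, compounds at two doses. Luciferase measured 72 h post infection; normalized to buffer-only basal and Salinomycin (10uM) controls.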
# FMDV inh – antivirals against foot and mouth disease virus; AID 1159524; Potency, µM (highest dose often 57.9 µM), usual class: inhibitors; actives 1.2% (n = 410,000); FMDV antiviral cell-based qHTS; calls by dose curve; tested in HEK293T cells; also: read-out not given here; nearly all actives have a fitted effect of over 45% in size
# Vaccinia mCherry – inhibitors of vaccinia virus infection (mCherry reporter signal); Vaccinia virus mCherry reporter infection, fluorescence; Potency, µM (top dose mostly 36.5 µM), usual class: inhibitors; actives 0.63% (n = 310,000); AID 720579; calls by dose curve; tested in A549 cells; also: nearly all actives have a fitted effect of over 35% in size
# Vaccinia Venus – vaccinia inhibition (Venus reporter); Vaccinia virus Venus reporter expression, fluorescence; Potency, µM (highest dose often 36.5 µM), most hits filed as inhibitors; actives 0.46% (n = 330,000); calls by dose curve; tested in A549 cells; also: nearly all actives have a fitted effect of over 30% in size
# A number is an active result; . = inactive; ? = inconclusive; / = not tested or not shown; [ ] = dose if it differs, or a comment.
SMILES,HCV inhibitor,HCMV inh,FMDV inh,Vaccinia mCherry,Vaccinia Venus
Oc1c(CN2CCOCC2)cc(COCc2ccccc2)c2cccnc12,?,-95,.,7.1µM,?
Cc1cccc(N2CCN(C(=O)CSCc3ccc(F)cc3)CC2)c1C,/,.,.,.,.
FC(F)(F)c1ccccc1Cc1c(-c2ccco2)nc2ccc(Cl)cn12,/,-109.9,?,.,.
CCOc1ccc(NS(=O)(=O)c2cc(OC)ccc2OC)cc1,.,.,.,.,.
COc1ccc(NC(=O)NCCCN2CCN(c3cc(C)ccc3C)CC2)cc1,10µM,.,?,?,.
CCOC(=O)C(CC)Sc1nnc2[nH]c(=O)cc(C)n12 (configuration not stated),/,.,.,.,.
COc1ccc(F)cc1CSc1nnnn1-c1ccc(O)cc1,?,-62,.,?,.
CC1CC(C)CN(CCCNC(=O)c2ccc3c(c2)ncn3C2CCCC2)C1 (configuration not stated),.,?,.,/,/
COc1ccc(NS(=O)(=O)c2cccc(NC(=O)NCCCl)c2)cc1,7.9µM,.,.,.,.
O=C1CC(c2nc(-c3ccc(Cl)cc3)no2)CN1c1ccc2c(c1)OCCO2 (configuration not stated),/,.,.,.,.
CCCC12CN3CC(CCC)(CN(C1)C3c1ccccc1)C2=O (configuration not stated),/,.,.,.,.
COc1ccccc1CNC(=O)C1CCN(S(=O)(=O)c2ccc3c(ccn3C)c2)CC1,/,.,.,.,.
O=C(N/N=C/c1cc(Br)cc(Cl)c1O)c1ccc2c(c1)OCO2,13µM,.,.,?,?
O=C(COc1ccccc1Cl)Nc1ccccc1C(=O)N1CCCCC1,.,.,.,.,.
CC(C)c1nc(SCC(=O)N2CCN(c3ccccc3)CC2)c2c(=O)n(C)c(=O)n(C)c2n1,.,.,20µM,.,.
Cc1cccc(C)c1Nc1c(-c2ccccc2Cl)nc2cnccn12,/,?,.,.,.
O=S(=O)(c1ccc(-c2csc(-c3cccnc3)n2)cc1)N1CCOCC1,.,-63.9,.,.,.
Cc1cccc(N2C(=O)/C(=C/c3ccc(N4CCN(C)CC4)o3)C(=O)NC2=S)c1C,.,-64,.,.,.
C=CCn1cnnc1SCC(=O)Nc1cccnc1Cl,.,/,/,/,/
COc1ccc(Cl)cc1/C=C1/C(=O)ON=C1C,.,.,31.6µM,.,.
CC1CC(C)CN(CCCNC(=O)CCC(=O)N2CCOc3ccccc32)C1 (configuration not stated),.,-65,.,.,.
Cc1cccc(N(CC(=O)NC(C)c2ccccc2)S(=O)(=O)c2ccccc2)c1C (configuration not stated),/,.,.,.,.
OC(COCC1COc2ccccc2O1)CN1CCc2ccccc2C1 (configuration not stated),.,.,.,.,.
CC1=C(C(=O)N2CCOCC2)CC(CC(=O)NCc2cccc3ccccc23)C(=O)N1Cc1ccc(C(C)(C)C)cc1 (configuration not stated),/,.,.,.,.
Cn1nc(C(C)(C)C)cc1C(=O)NCc1cc(F)cc2c1OCOC2,?,-72,13µM,/,/
SMILES,HCV inhibitor,HCMV inh,FMDV inh,Vaccinia mCherry,Vaccinia Venus
CCn1cc(C(=O)NCc2ccccc2)c(=O)c2cc(F)c(N3CCN(C(=O)c4ccco4)CC3)cc21,11.2µM,-82.3,20µM,/,?
COC(=O)CN1C(=O)CSc2ccc(S(=O)(=O)Nc3ccc(C(C)=O)cc3)cc21,/,?,.,.,.
CCn1c(CSc2nnc(-c3ccc4c(c3)OCO4)o2)nc2cc(S(=O)(=O)N(C)C)ccc21,?,-82,?,/,/
CCNc1c(NC(=O)c2cc(OCC)c(OCC)c(OCC)c2)c(=O)oc2ccccc12,/,.,.,.,.
Cc1cc(C)n(-c2ccc(C(=O)OC(C)C(=O)Nc3ccc(C(N)=O)cc3)cc2)n1 (configuration not stated),?,.,35µM,.,.
O=C(Nc1nc(-c2nc3ccccc3s2)cs1)c1ccc(S(=O)(=O)N2CCOCC2)cc1,11.2µM,?,?,?,?
Cc1cc(N2CCOCC2)ccc1/C=C\[N+](=O)[O-],?,-98,?,?,10µM
COc1ccc(C(=O)NC(=S)Nc2ccc(CN3CCOCC3)cc2)cc1,.,.,?,.,.
CSc1nc(Cl)c(Cc2ccc(OCC(C)C)cc2)c(N2CCOCC2)n1,11µM,?,?,/,/
CCN(CCCNC(=O)Cn1ncc2c(=O)oc3ccccc3c21)c1cccc(C)c1,13µM,.,?,?,?
COc1ccc(/C=N/NC(=O)CCC(=O)Nc2ccccc2)cc1OC,.,.,.,.,.
COCc1c(C(=O)N2CCN(C3CCCC3)CC2)cnn1-c1nccc(-c2cccs2)n1,/,/,.,.,.
N#Cc1cc(O)c(-n2nnc3ccccc32)cc1C#N,.,.,.,.,.
CN(C)S(=O)(=O)c1ccc(Cl)c(NC(=O)CN2CCN(c3ccccn3)CC2)c1,.,.,?,.,.
O=C(CCl)N(c1ccccc1)c1ccccc1,8.91µM,-98.3,14.1µM,.,.
Cc1cc(NS(=O)(=O)c2ccc(NC(=O)COc3c(C)ccc(C)c3C)cc2)nc(C)n1,/,.,.,.,.
c1ccc(Cc2cnc(N3CCN(Cc4ccc5c(c4)OCCO5)CC3)nc2)cc1,/,.,/,/,/
Oc1ccc(C[C@H]2CNC(=S)N2C[C@H]2CCCN2C[C@H](Cc2ccccc2)N2C[C@H](Cc3ccc(O)cc3)N(CC3CCCCCC3)C2=S)cc1,/,?,.,.,.
CCCOc1ccc(/C=C2/C(=O)ON=C2C)cc1Cl,.,.,.,/,/
Cc1ccc(OCCNC(=O)c2cncc(Br)c2)cc1C,.,-107.3,.,?,?
COC(=O)c1ccc(/C=C2\SC(=S)N(CCCC(=O)NCCCN3CCOCC3)C2=O)cc1,.,?,.,.,.
CN1CCC2(CC1)Nc1nc(SCc3ccc(Cl)cc3)nn1C1=C2CN(C)CC1,14µM,.,.,/,.
CCn1c(NC(=O)c2cccc(Cn3cc(Cl)cn3)c2)nc2ccccc21,14.1µM,-68.3,?,?,.
O=C(O)Cc1sc(N/N=C\c2ccccc2)nc1-c1ccccc1,.,.,.,.,.
CS(=O)(=O)c1ccc(CNC(=O)C2(C(F)(F)F)C/C(=C\Cc3ccccc3)CCCO2)cc1 (configuration not stated),.[8.37 µM],.,.,.,.
CCN(CC)C(=O)CSc1nc(C)cc(C)c1C#N,.,.,.,.,.
